# The list is not random: actives were taken first. Their share in the collection is about 15%.
# DT40 TDP1 CPT: qHTS for Inhibitors of human tyrosyl-DNA phosphodiesterase 1 (TDP1): qHTS in cells in presence of CPT. chicken DT40 Tdp1-/-;hTDP1 cells + 20 nM CPT, ATP luminescence, 48 h. Potency, µM (series often up to 46.2 µM), without a hit: at the top dose activity change, negative = growth inhibition, usual class: inhibitors. 12% of 420,000 active. AID 686979, 2013; note: nearly all actives have a fitted effect of over 55% in size
#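 Cell growth measured by CellTiter-Glo luminescence after a minimum 48 h, 37 C compound exposure with 20 nM CPT in Tdp1-knockout DT40 cells stably expressing hTDP1, seeded 400/well; qHTS titration format.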
# RORgamma inh: qHTS for inhibitors of ROR gamma transcriptional activity; Drosophila S2 Gal4-RORgamma UAS-luciferase reporter, 20 h; 5.4% of 310,000 active; Potency, µM (series often up to 53.6 µM), for the others: top-dose activity change, negative = inhibition, hits mostly inhibitors; note: nearly all actives have a fitted effect of over 60% in size
# Target sequence (P51450 whole entry, looked up, the tested form may be a part): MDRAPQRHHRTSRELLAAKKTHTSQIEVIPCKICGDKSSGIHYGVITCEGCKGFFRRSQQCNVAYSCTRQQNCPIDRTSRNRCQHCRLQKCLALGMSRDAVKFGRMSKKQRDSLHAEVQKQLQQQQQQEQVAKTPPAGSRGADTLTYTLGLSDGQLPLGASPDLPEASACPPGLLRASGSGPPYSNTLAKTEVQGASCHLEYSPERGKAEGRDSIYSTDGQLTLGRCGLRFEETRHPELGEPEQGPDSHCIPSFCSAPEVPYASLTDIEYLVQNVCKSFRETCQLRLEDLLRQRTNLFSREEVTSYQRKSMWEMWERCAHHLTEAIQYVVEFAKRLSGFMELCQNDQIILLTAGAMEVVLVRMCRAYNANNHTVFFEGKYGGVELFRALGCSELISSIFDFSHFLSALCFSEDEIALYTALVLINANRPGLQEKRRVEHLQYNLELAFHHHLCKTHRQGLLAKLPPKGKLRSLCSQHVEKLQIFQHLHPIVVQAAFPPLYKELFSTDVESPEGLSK
#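 Drosophila S2 cells stably expressing Gal4-DBD/mouse RORγ fusion under metallothionein promoter plus UAS-luciferase; compound 1 h, then 700 uM CuSO4 induction for 20 h at ambient temperature; inhibition read as reduced luminescence.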
# DT40 TDP1 no CPT: qHTS for Inhibitors of human tyrosyl-DNA phosphodiesterase 1 (TDP1): qHTS in cells in absence of CPT; AID 686978, 2013; DT40 Tdp1-/- hTDP1 cells, no CPT, ATP luminescence, 48 h; 15% of 420,000 active; Potency, µM (top dose mostly 46.2 µM), for inactives: at the highest dose activity change, negative = growth inhibition, actives largely listed as inhibitors; note: nearly all actives have a fitted effect of over 55% in size
#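 Readout: luminescence from CellTiter-Glo after 30 min in the dark at RT. Cells: DT40 Tdp1-/- with stable hTDP1, 400/well. Exposure: compounds alone, ≥48 hr, 37 °C.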
# ALOX12 inh: Primary qHTS assay for inhibitors of human arachidonate 12S-lipoxygenase (ALOX12): Round 2; Polyunsaturated fatty acid lipoxygenase ALOX12 (Homo sapiens), P18054; 1.1% of 580,000 active; purified 12hLO, xylenol orange hydroperoxide absorbance; Potency, µM (highest dose often 108 µM), without a hit: at the top dose activity change, negative = inhibition, usual class: inhibitors
#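 Purified human 12hLO at 150 nM in 25 mM Hepes, 0.01% Triton X-100, pH 7.0, preincubated 15 min at room temperature with compound. Reaction started with 40 uM arachidonic acid, 30 min at room temperature. Hydroperoxide measured by Fe-xylenol orange, 573/405 nm absorbance ratio.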
# ELG1 DNA repair: qHTS screen for small molecules that inhibit ELG1-dependent DNA repair in human embryonic kidney (HEK293T) cells expressing luciferase-tagged ELG1 | HEK293T ELG1-luciferase reporter, luminescence, 16 h; DNA damage induced by 5-fluorouridine | 2.3% of 330,000 active | AID 504467, 2011 | Potency, µM (top dose mostly 46.1 µM), inactives show at the top dose activity change, negative = inhibition, actives largely listed as inhibitors; note: nearly all actives have a fitted effect of over 55% in size
#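 Overnight (16 hr) co-exposure of 2,000 cells/well to 5-fluorouridine and compound at 37 °C preceded detection. Luciferase was quantified via ONE-Glo luminescence; loss of signal denotes inhibition.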
# VP16 counter: VP16 counterscreen qHTS for inhibitors of ROR gamma transcriptional activity; 3.5% of 310,000 active; Potency, µM (top dose mostly 53.6 µM), for the others: at the top dose activity, negative = inhibition, actives largely listed as inhibitors; Drosophila S2 Gal4-VP16 UAS-luciferase, luminescence, 20 h;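 note: Gal4-VP16 expression switched on by copper sulfate through the metallothionein promoter; nearly all actives have a fitted effect of over 50% in size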
# * marks the source's active call; other numbers are inactive results; u = inconclusive; x = not tested or not shown; [ ] = another dose, or the depositor's remark. Calls come from the whole dose curve; as a rule, active = well fitted curve in the direction sought with a large enough effect; inconclusive = small, poorly fitted or top-dose-only effect, or another doubt; inactive = no such curve, though single readings can be large; an effect the other way counts as inactive or inconclusive. % is set by controls: 0 for no effect and ±100 for the full control effect; potency is the fitted concentration of half-maximal effect.
SMILES,DT40 TDP1 CPT,RORgamma inh,DT40 TDP1 no CPT,ALOX12 inh,ELG1 DNA repair,VP16 counter
Cn1cnc(C(=O)NC2CCN(C(=O)N3CC4CC(C3)[C@H]3CCCC(=O)N3C4)CC2)c1 (stereo partly drawn),x,x,x,36%,x,x
CC(C)N1CCC2(CC1)CN(C(=O)C1CCOCC1)Cc1ccccc1O2,x,x,x,36%,x,x
O=C(NCc1ccccc1)C1CCCN(c2ncnc3c2nc2n3CCCCC2)C1 (stereo not drawn),u,0%,21µM*,1%,u,-15%
CN1CCN(S(=O)(=O)c2ccc(Cl)cc2)CC1,14%,-3%,-3%,-13%,-21%,-4%
CCOC(=O)C1=C(C)Nc2nc(SCc3ccccc3C)nn2C1c1cccs1 (stereo not drawn),x,x,x,6%,x,x
O=C(CNS(=O)(=O)c1cccs1)N1CCN(c2cccc(C(F)(F)F)c2)CC1,16µM*,x,21µM*,-22%,x,x
Cc1nn(C)c(C)c1CNCc1ccnc(N2CCOCC2)c1,x,x,x,11µM*,x,x
CNC(=O)c1cc[nH]c1C1CCCN(C(=O)CCc2nc3ccccc3[nH]2)C1 (stereo not drawn),x,x,x,-4%,x,x
COc1ccc(C2C(O)C(c3c[nH]c4ccccc34)=NN2C(=O)CCl)cc1 (stereo not drawn),0.33µM*,13µM*,0.58µM*,u,8.2µM*,10µM*
Clc1ccc(C(c2cccs2)N2CCNCC2)cc1 (stereo not drawn),13µM*,x,18µM*,-13%,x,x
CCOCCOC(=O)c1[nH]c2c(c1C)C(=O)CC(c1ccccc1)C2 (stereo not drawn),1.5µM*,29%,0.92µM*,-3%,-3%,-11%
COc1ccc(C(=O)Nc2ccc3nc(SCc4ccc(C)cc4)sc3c2)cc1,-21%,x,u,-14%,x,x
O=C(NCCN1CCOCC1)c1ccc2ccccc2c1,21µM*,16%,-14%,151%,u,26%
Cc1ccnc(Nc2nc(C)c3cccc(C)c3n2)n1,x,x,x,0%,x,x
O=C(Nc1ccccc1Cl)c1ccccc1Oc1ccc(C(F)(F)F)cc1[N+](=O)[O-],23µM*,23%,18µM*,u,-3%,-9%
COCCNc1nc(NCCOc2ccccc2)c2sc(-c3ccccc3)cc2n1,16µM*,x,15µM*,u,x,x
CCOC(=O)c1c(C)c(CCC(=O)NCCN2CCN(C)CC2)c(C)n1C,x,x,x,14%,x,x
COc1ccc(/C=c2\s/c(=C\C(=O)C(C)(C)C)[nH]c2=O)cc1O,15µM*,u,u,u,u,u
CCCCc1cc(=O)oc2cc(OC(C)C(=O)NCCCO)ccc12 (stereo not drawn),x,x,x,3%,x,x
O=C(NCc1ccc2c(c1)OCO2)C1CCN(S(=O)(=O)c2ccc(Br)s2)CC1,-22%,7%,21µM*,0%,u,4%
CCOc1ccc(CCNC(=O)CN2C(=O)COc3ccc(S(=O)(=O)N4CCCCCC4)cc32)cc1,x,x,x,-10%,x,x
COc1ccccc1C(=O)NCC(c1cccs1)N1CCc2ccccc21 (stereo not drawn),21µM*,x,18µM*,-6%,u,x
CC1O[C@@H](O[C@@H]2C(O)C[C@H](O[C@@H]3C(O)C[C@@H](OC4CC[C@@]5(C)C6CC(O)[C@@]7(C)C(C8=CC(=O)OC8)CC[C@@]7(O)C6CC[C@@H]5C4)OC3C)OC2C)CC(O)[C@H]1O (stereo partly drawn),3.3µM*,8.9µM*,1.8µM*,x,x,-7%
COc1cccc(CN2C(=O)CN(C3CCCCC3)C(=O)C2c2ccc(F)cc2)c1 (stereo not drawn),u,22%,u,-3%,2%,2%
Cc1onc(-c2ccccc2Cl)c1C(=O)Nc1ccc(C(N)=O)cc1,x,x,x,12%,x,x
